# Key:
# Assay in all cases: DAPPL (digital affinity profiling via proximity ligation, sequencing); 10 mM Tris-HCl pH 7.5, 50 mM NaCl, 1 mM DTT, 4% glycerol, room temperature, 30 min; GST-TFs on glutathione beads, 16-mer random dsDNA library, 0.1% formaldehyde crosslink after washing; high values mean tight binding
# [1] = molecular target: T1, FEV (Homo sapiens, UniProt Q99581 1-238); conditions: protein: recombinant; tags: N-terminal GST; dsDNA, one strand shown
# T1 sequence: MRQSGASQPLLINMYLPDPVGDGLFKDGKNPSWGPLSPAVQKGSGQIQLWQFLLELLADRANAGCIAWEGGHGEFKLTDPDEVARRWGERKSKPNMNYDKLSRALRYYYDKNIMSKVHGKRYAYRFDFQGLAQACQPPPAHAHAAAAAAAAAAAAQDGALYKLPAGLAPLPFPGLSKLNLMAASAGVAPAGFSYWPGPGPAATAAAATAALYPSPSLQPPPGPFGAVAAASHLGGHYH
# Method in brief: (§1)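 Beads coated with glutathione captured GST-fused human transcription factors that had been expressed in yeast, and the factors were then given DNA barcodes and pooled with a tag-only sample. The pools were incubated with 200 nmole of a random double-stranded 16-mer DNA library in Tris/NaCl/DTT/glycerol buffer for 30 min at room temperature, washed, crosslinked with 0.1% formaldehyde and proximity-ligated with BsaI/T4 ligase at 37 °C for 1 h. PCR amplification and Illumina NextSeq500 sequencing came last. Binding signal is each hexamer's read frequency for a factor divided by its frequency for the tag-only sample.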
# [2] = molecular target: ETV5 (Homo sapiens, UniProt P41161 1-510); conditions: protein: recombinant; tags: N-terminal GST; dsDNA, one strand shown
# ETV5, sequence (P41161 whole entry): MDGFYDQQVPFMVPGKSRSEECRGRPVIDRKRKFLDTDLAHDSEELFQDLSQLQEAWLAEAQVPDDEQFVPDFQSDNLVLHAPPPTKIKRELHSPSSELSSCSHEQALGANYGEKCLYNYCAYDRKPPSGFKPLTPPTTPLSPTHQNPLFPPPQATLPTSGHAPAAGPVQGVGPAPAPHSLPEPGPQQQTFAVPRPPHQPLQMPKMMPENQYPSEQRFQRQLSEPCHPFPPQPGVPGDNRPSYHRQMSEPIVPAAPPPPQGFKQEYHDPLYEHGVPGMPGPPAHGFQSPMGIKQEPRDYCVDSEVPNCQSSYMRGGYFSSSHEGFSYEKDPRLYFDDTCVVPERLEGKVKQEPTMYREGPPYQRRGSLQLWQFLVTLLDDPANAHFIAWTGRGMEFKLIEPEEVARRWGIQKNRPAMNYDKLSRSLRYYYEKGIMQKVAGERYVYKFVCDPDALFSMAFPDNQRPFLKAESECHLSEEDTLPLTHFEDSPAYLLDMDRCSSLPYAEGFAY
# Method in brief: as §1
# [3] = molecular target: HSF1 (Homo sapiens, UniProt Q00613 1-529); conditions: protein: recombinant; tags: N-terminal GST; chain copies: 3; dsDNA, one strand shown
# HSF1, sequence (Q00613 whole entry): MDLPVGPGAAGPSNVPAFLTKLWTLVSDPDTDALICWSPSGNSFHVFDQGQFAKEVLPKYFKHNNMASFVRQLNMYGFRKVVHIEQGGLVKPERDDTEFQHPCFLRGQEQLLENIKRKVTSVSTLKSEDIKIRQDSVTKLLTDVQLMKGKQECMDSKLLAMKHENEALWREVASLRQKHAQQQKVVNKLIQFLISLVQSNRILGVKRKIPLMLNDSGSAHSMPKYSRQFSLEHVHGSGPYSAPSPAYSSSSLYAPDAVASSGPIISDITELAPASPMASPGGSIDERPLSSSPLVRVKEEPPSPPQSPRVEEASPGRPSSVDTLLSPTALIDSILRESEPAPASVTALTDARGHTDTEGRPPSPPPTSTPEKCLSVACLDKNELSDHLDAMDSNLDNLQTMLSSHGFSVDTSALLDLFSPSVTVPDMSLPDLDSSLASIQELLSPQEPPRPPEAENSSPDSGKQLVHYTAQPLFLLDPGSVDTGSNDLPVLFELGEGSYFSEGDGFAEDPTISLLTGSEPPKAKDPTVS
# Method in brief: as §1
# [4] = molecular target: T2, SPIC (Homo sapiens, UniProt Q8N5J4 1-248); conditions: protein: recombinant; tags: N-terminal GST; dsDNA, one strand shown
# T2 sequence: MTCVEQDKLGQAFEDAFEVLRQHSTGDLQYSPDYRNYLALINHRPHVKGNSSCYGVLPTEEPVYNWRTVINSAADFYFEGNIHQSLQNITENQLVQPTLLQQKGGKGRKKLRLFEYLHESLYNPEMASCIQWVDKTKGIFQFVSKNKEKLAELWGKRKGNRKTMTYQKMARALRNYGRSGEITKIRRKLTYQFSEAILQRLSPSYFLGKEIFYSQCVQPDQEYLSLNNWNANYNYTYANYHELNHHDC
# Method in brief: as §1
# [5] = molecular target: ELF4 (Homo sapiens, UniProt Q99607 1-663); conditions: protein: recombinant; tags: N-terminal GST; dsDNA, one strand shown
# ELF4, sequence (Q99607 whole entry): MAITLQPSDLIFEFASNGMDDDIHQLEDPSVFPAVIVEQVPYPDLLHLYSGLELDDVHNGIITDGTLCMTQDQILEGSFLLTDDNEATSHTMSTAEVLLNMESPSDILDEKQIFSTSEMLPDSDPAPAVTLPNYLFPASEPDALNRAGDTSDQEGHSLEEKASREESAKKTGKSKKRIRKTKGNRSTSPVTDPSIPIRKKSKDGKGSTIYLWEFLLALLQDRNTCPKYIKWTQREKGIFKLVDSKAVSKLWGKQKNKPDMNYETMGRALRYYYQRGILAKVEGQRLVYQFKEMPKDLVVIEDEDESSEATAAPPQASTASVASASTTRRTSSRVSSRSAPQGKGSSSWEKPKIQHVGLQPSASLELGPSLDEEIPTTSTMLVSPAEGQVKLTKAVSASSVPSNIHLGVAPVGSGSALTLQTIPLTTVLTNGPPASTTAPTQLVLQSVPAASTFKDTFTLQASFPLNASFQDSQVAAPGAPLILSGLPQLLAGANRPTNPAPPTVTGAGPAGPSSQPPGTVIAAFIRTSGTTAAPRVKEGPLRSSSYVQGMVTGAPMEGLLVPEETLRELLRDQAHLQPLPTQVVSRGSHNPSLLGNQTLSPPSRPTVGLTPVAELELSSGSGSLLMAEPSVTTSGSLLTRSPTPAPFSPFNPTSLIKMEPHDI
# Method in brief: as §1
# [6] = molecular target: T3, ELK4 (Homo sapiens, UniProt P28324-2 1-405); conditions: protein: recombinant; tags: N-terminal GST; dsDNA, one strand shown
# T3 sequence: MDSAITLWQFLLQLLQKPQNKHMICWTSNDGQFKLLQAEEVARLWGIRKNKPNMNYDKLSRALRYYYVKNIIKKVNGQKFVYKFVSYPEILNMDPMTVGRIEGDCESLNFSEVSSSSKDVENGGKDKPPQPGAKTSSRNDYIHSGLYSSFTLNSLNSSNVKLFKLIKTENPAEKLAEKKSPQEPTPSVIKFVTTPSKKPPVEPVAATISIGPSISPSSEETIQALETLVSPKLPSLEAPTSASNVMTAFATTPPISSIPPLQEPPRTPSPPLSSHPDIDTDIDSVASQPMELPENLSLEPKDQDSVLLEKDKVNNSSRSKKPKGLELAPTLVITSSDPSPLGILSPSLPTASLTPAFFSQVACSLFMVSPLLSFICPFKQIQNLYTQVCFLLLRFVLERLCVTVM
# Method in brief: as §1
# [7] = molecular target: T4, ETV2 (Homo sapiens, UniProt O00321 1-342); conditions: protein: recombinant; tags: N-terminal GST; dsDNA, one strand shown
# T4 sequence: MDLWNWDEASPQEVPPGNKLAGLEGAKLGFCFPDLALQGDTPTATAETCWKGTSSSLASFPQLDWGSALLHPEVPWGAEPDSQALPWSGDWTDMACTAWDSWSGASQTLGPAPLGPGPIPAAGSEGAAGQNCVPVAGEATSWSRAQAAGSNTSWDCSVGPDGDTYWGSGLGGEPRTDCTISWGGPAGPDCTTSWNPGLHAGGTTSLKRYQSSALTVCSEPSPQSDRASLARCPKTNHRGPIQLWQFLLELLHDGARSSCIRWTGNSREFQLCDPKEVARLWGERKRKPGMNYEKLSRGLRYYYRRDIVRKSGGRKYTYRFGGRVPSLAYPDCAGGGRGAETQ
# Method in brief: as §1
# [8] = molecular target: T5, ELF3 (Homo sapiens, UniProt P78545 1-371); conditions: protein: recombinant; tags: N-terminal GST; dsDNA, one strand shown
# T5 sequence: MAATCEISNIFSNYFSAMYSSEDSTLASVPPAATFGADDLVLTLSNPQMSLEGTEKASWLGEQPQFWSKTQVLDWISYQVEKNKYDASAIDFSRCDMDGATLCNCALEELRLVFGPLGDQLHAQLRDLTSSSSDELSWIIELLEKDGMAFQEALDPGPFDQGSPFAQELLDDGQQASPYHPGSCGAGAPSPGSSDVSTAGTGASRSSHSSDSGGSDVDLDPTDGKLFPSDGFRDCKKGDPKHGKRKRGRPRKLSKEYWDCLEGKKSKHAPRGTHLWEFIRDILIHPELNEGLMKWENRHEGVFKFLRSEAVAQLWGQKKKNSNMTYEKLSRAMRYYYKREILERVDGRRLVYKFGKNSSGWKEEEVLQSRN
# Method in brief: as §1
# [9] = molecular target: CRX (Homo sapiens, UniProt O43186 1-299); conditions: protein: recombinant; tags: N-terminal GST; dsDNA, one strand shown
# CRX, sequence (O43186 whole entry): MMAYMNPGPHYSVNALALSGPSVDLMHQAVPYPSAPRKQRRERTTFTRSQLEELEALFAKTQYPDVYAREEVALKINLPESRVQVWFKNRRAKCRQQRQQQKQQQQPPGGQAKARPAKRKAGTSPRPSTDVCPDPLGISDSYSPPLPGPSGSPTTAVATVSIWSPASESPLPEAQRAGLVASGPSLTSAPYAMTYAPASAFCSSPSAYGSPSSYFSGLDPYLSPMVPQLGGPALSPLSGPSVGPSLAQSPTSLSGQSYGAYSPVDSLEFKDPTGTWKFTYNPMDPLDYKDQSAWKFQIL
# Method in brief: as §1
# [10] = molecular target: ETV1 (Homo sapiens, UniProt P50549 1-477); conditions: protein: recombinant; tags: N-terminal GST; dsDNA, one strand shown
# ETV1, sequence (P50549 whole entry): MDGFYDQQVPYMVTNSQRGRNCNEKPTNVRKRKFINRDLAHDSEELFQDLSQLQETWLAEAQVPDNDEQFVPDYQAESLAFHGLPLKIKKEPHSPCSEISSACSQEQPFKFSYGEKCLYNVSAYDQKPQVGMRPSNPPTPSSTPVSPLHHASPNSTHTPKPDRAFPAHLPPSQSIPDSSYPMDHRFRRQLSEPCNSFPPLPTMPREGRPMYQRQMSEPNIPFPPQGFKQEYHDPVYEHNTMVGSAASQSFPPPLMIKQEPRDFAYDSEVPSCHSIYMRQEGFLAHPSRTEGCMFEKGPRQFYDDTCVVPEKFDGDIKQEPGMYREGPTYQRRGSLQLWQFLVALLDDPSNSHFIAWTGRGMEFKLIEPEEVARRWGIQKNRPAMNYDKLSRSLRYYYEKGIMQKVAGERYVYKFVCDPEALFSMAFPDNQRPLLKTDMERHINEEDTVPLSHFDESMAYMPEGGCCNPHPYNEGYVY
# Method in brief: as §1
# [11] = molecular target: T6, ERF (Homo sapiens, UniProt P50548 1-548); conditions: protein: recombinant; tags: N-terminal GST; dsDNA, one strand shown
# T6 sequence: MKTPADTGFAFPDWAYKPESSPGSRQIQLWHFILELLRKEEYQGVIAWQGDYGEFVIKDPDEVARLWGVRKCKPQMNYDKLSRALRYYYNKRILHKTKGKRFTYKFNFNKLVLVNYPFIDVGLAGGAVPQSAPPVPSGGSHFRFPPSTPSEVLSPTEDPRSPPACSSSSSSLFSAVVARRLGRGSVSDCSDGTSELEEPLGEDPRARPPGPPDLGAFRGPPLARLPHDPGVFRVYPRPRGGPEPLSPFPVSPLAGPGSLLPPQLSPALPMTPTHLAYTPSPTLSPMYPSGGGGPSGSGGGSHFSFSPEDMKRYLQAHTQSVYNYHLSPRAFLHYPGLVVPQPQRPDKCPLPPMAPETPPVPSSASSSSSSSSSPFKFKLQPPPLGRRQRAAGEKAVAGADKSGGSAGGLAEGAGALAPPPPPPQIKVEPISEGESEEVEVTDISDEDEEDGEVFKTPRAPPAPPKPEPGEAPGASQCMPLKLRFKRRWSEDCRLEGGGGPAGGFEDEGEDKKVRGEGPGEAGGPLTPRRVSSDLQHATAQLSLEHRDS
# Method in brief: as §1
# [12] = molecular target: T7, ETV3L (Homo sapiens, UniProt Q6ZN32 1-361); conditions: protein: recombinant; tags: N-terminal GST; dsDNA, one strand shown
# T7 sequence: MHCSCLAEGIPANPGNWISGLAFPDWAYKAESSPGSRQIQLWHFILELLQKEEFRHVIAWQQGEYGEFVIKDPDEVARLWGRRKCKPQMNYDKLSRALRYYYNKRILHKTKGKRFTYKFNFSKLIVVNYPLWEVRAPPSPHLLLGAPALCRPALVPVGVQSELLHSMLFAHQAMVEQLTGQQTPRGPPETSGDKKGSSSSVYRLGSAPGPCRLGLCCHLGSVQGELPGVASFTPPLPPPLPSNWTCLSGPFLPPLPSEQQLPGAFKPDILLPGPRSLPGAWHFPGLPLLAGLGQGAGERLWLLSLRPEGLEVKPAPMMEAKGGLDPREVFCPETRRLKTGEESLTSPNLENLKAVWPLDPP
# Method in brief: as §1
# [13] = molecular target: T8, ETS2 (Homo sapiens, UniProt P15036 1-469); conditions: protein: recombinant; tags: N-terminal GST; dsDNA, one strand shown
# T8 sequence: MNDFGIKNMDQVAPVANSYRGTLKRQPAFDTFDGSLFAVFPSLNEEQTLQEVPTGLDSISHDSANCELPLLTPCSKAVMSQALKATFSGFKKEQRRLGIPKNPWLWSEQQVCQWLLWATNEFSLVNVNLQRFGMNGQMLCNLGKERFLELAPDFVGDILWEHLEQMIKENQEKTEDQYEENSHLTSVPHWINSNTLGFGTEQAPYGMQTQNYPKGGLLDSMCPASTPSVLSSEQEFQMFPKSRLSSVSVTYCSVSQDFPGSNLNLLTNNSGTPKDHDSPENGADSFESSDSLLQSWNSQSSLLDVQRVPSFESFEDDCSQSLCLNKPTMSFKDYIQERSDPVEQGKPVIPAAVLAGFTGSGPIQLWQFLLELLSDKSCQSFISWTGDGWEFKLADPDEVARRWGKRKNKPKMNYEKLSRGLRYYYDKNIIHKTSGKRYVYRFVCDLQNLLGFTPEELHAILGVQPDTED
# Method in brief: as §1
# [14] = molecular target: T9, SPDEF (Homo sapiens, UniProt O95238 1-335); conditions: protein: recombinant; tags: N-terminal GST; dsDNA, one strand shown
# T9 sequence: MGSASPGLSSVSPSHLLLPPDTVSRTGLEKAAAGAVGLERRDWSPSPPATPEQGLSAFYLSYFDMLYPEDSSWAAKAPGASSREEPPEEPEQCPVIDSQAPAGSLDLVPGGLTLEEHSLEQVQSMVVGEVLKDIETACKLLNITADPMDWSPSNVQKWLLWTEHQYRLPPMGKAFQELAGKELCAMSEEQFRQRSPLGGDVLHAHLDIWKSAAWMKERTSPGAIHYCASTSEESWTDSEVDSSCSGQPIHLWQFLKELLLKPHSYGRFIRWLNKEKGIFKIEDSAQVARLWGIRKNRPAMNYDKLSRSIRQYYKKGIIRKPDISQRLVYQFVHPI
# Method in brief: as §1
# [15] = molecular target: T10, ETV7 (Homo sapiens, UniProt Q9Y603 1-341); conditions: protein: recombinant; tags: N-terminal GST; dsDNA, one strand shown
# T10 sequence: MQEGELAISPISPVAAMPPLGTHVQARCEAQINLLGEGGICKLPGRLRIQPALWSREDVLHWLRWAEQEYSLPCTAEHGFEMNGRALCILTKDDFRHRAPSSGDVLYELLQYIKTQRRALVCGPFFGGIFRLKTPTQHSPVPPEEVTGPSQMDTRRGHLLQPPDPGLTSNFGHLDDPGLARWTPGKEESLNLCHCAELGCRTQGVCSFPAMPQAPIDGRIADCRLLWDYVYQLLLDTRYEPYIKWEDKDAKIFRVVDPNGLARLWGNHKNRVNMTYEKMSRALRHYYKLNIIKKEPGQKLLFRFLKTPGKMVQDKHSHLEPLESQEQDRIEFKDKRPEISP
# Method in brief: as §1
# [16] = molecular target: T11, ELF5 (Homo sapiens, UniProt Q9UKW6-2 1-255); conditions: protein: recombinant; tags: N-terminal GST; dsDNA, one strand shown
# T11 sequence: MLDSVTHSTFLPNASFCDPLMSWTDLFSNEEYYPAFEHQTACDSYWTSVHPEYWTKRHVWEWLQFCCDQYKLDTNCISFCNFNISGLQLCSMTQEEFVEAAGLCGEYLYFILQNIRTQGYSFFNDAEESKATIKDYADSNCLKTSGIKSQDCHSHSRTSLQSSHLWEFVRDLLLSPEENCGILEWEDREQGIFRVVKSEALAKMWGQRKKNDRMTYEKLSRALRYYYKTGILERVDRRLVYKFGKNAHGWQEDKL
# Method in brief: as §1
# [17] = molecular target: T12, ETV3 (Homo sapiens, UniProt P41162-2 1-143); conditions: protein: recombinant; tags: N-terminal GST; dsDNA, one strand shown
# T12 sequence: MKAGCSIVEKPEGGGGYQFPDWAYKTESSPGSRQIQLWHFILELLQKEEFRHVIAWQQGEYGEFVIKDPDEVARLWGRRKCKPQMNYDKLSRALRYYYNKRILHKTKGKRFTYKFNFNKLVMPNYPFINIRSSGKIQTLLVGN
# Method in brief: as §1
# [18] = molecular target: ETV6 (Homo sapiens, UniProt P41212 1-452); conditions: protein: recombinant; tags: N-terminal GST; dsDNA, one strand shown
# ETV6, sequence (P41212 whole entry): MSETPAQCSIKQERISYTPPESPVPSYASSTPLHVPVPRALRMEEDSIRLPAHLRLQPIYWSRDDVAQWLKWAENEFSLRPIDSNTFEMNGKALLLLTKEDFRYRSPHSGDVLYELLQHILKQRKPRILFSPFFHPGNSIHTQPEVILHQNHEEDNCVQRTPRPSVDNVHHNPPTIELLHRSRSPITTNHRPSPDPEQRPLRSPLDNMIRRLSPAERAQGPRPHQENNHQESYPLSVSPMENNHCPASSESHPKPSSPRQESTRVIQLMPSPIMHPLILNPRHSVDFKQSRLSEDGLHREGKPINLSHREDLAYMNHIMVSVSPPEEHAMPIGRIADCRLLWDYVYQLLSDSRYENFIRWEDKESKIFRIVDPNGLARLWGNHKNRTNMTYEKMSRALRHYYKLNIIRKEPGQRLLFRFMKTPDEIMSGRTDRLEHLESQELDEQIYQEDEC
# Method in brief: as §1
sequence,measurement,setting,value
ACACTA,binding signal,[1],"1.14 fold enrichment (6-mer frequency, TF over GST control)"
same,binding signal,[2],"1.14 fold enrichment (6-mer frequency, TF over GST control)"
same,binding signal,[3],"1.12 fold enrichment (6-mer frequency, TF over GST control)"
same,binding signal,[4],"1.14 fold enrichment (6-mer frequency, TF over GST control)"
same,binding signal,[5],"1.13 fold enrichment (6-mer frequency, TF over GST control)"
same,binding signal,[6],"1.16 fold enrichment (6-mer frequency, TF over GST control)"
same,binding signal,[7],"1.1 fold enrichment (6-mer frequency, TF over GST control)"
same,binding signal,[8],"1.19 fold enrichment (6-mer frequency, TF over GST control)"
same,binding signal,[9],"1.11 fold enrichment (6-mer frequency, TF over GST control)"
same,binding signal,[10],"1.03 fold enrichment (6-mer frequency, TF over GST control)"
same,binding signal,[11],"1.15 fold enrichment (6-mer frequency, TF over GST control)"
same,binding signal,[12],"1.18 fold enrichment (6-mer frequency, TF over GST control)"
same,binding signal,[13],"1.1 fold enrichment (6-mer frequency, TF over GST control)"
same,binding signal,[14],"1.09 fold enrichment (6-mer frequency, TF over GST control)"
same,binding signal,[15],"1.15 fold enrichment (6-mer frequency, TF over GST control)"
same,binding signal,[16],"1.09 fold enrichment (6-mer frequency, TF over GST control)"
same,binding signal,[17],"1.12 fold enrichment (6-mer frequency, TF over GST control)"
same,binding signal,[18],"1.21 fold enrichment (6-mer frequency, TF over GST control)"

# Reference: article PMC7862700, “An all-to-all approach to the identification of sequence-specific readers for epigenetic DNA modifications on cytosine”
